Screening data deposited in PubChem by National Center for Advancing Translational Sciences (NCATS).
Hits are enriched below; roughly 11% of the tested compounds scored in any of these assays.
VACV Venus inh – qHTS for Stage-Specific Inhibitors of Vaccinia Orthopoxvirus: Venus Reporter Primary qHTS | Vaccinia virus Venus reporter expression, fluorescence | Potency, µM (top dose mostly 36.5 µM), for inactives: at the highest dose activity change, negative = inhibition, hits mostly inhibitors | 330,000 tested, 0.46% active | AID 720580, 2013; calls by dose curve; tested in A549 cells; further: on the % scale 0 is the no-effect control and ±100 the full control effect; nearly all actives have a fitted effect of over 30% in size
Pf growth 96h – Primary qHTS for delayed death inhibitors of the malarial parasite plastid, 96 hour incubation. 320,000 tested, 6.9% active. AID 504834, 2011. Potency, µM (doses to about 28.7 µM), inactives show at the top dose activity change, negative = inhibition, actives largely listed as inhibitors. P. falciparum luciferase reporter growth, 96 h; further: on the % scale 0 is the no-effect control and ±100 the full control effect
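Readout is luminescence from an integrated firefly luciferase in P. falciparum. Red cells, 2% hematocrit and 0.05% parasitemia final, were cultured with compound through two parasite generations (96 hours) at 37 C, 5% CO2.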
HCV inhibitor – qHTS Assay for Inhibitors of Hepatitis C Virus (HCV) | Huh7.5.1 HCVcc-Cre infection, luciferase reporter, 44 h | Potency, µM (doses to about 41.8 µM), for the others: at the highest dose activity change, negative = inhibition, hits mostly inhibitors | 340,000 tested, 3.4% active | AID 651820, 2012; further: on the % scale 0 is the no-effect control and ±100 the full control effect
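Cells seeded at 1,000/well and cultured 4 h, then compounds added followed by HCVcc-Cre virus (~0.5 moi). After 44 h further culture, luciferase substrate was added, plates held 15 min at room temperature, and luminescence read for 15 sec.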
VACV mCherry inh – qHTS for Stage-Specific Inhibitors of Vaccinia Orthopoxvirus: mCherry Reporter Primary qHTS; Vaccinia virus mCherry reporter infection, fluorescence; Potency, µM (series often up to 36.5 µM), for inactives: at the top dose activity change, negative = inhibition, most hits filed as inhibitors; 310,000 tested, 0.63% active; AID 720579, 2013; calls by dose curve; tested in A549 cells; further: on the % scale 0 is the no-effect control and ±100 the full control effect; nearly all actives have a fitted effect of over 35% in size
NS1 function inh – qHTS Assay for Inhibitors of Influenza NS1 Protein Function; Potency, µM (top dose mostly 46.1 µM), for inactives: at the highest dose activity, positive = more growth; 270,000 tested, 0.4% active; calls by dose curve; further: actives are rising curves; nearly all actives have a fitted effect of over 50% in size
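Compounds were scored for reversing the slow growth caused by influenza A NS1 in S. cerevisiae, measured by optical density at 600 nm. Assay medium contained 2% galactose at pH 6.0; NS1-free yeast of the same strain were the positive control.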
Pf growth 48h – Primary qHTS for delayed death inhibitors of the malarial parasite plastid, 48 hour incubation; P. falciparum luciferase growth in erythrocytes, 48 h; Potency, µM (titrated, usually from 28.7 µM), without a hit: at the highest dose activity change, negative = inhibition, usual class: inhibitors; 310,000 tested, 5.9% active; AID 504832, 2011; further: on the % scale 0 is the no-effect control and ±100 the full control effect
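Luciferase-expressing P. falciparum in infected erythrocytes (2% hematocrit, 0.1% parasitemia final) in RPMI 1640/0.5% Albumax were exposed to compound for 48 hours at 37 C, 5% CO2; growth read as luminescence.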
Numbers without * were called inactive; i = inactive; ? = inconclusive; · = no result given; [ ] = dose if it differs, or a comment. Unless noted, the call rests on the fitted dose curve; in most records, active means well fitted inhibition curve with a large enough effect; inconclusive means small, poorly fitted or top-dose-only effect, or another doubt; inactive means no such curve, though single readings can be large or run the other way. Potency means the concentration at half of the fitted maximal effect.

SMILES	VACV Venus inh	Pf growth 96h	HCV inhibitor	VACV mCherry inh	NS1 function inh	Pf growth 48h
COc1ccc(O)c(CN2CCCC(N3CCN(c4ccccc4OC)CC3)C2)c1 (configuration not stated)	-11%	0%	-16%	-5%	21%	?
CCOC(=O)COc1ccccc1/C=C1\NC(=O)NC1=O	0%	?	19%	-12%	·	20%
C=CCC[C@@H](Cc1ccc(F)cc1)C(=O)OCCNC(=O)[C@@H](CC=C)CC(=O)N(CCO)Cc1ccccc1	?	·	10µM*	-2%	·	·
COc1ccc(C)cc1Nc1n[n+](-c2ccccc2)c(-c2ccc(C(=O)O)cc2)s1	-12%	2.3µM*	7%	-5%	22%	18%
C[C@@H]1CCCCO[C@H](CN(C)Cc2ccc(C(F)(F)F)cc2)[C@H](C)CN([C@@H](C)CO)C(=O)c2cc(NC(=O)Cc3ccccc3)ccc2O1	11µM*	·	·	?	·	·
CC1(c2ccccc2)CC(C)(C)N2C(=O)C(=O)c3cccc1c32 (configuration not stated)	-19%	26%	-3%	-13%	-39%	12µM*
Cc1ccc(CNS(=O)(=O)c2c(C)[nH]c(=O)[nH]c2=O)cc1	·	-12%	5%	·	-4%	-1%
Clc1ccc(CNc2nc(CN3CCOCC3)nc3scc(-c4ccccc4)c23)cc1	?	3.7µM*	?	?	-33%	?
O=C(NCCc1ccccn1)c1ccc2nc(Cc3ccccc3F)oc2c1	-11%	14%	2%	i	-26%	33%
Cc1ccc(S(=O)(=O)N2CCOCC2)cc1C(=O)Nc1cc(Cl)ccc1N1CCOCC1	-13%	?	23%	i	·	4.7µM*
Cc1ccc(NC2=C(NCCO)C(=O)c3ccccc3C2=O)cc1	-26%	67%	5%	?	-13%	5.9µM*
CCOc1ccccc1CN1CCCC(C(=O)c2ccc(OC)c(OC)c2)C1 (configuration not stated)	·	?	10%	·	5%	?
COc1cccc(NC(=O)C(OC(=O)c2ccc([N+](=O)[O-])o2)c2ccccc2)c1 (configuration not stated)	·	-27%	3%	·	-49%	-3%
O=C(NC1CCN(Cc2ccccc2)C1)c1cc(COc2ccc(F)cc2F)on1 (configuration not stated)	·	?	-17%	·	3%	?
CCOc1ccc(NC(=O)CCN2C(=O)c3ccccc3C2=O)cc1	·	-14%	5%	·	3%	6%
O=C(NCC(c1ccco1)N1CCCC1)c1cc(S(=O)(=O)N2CCCCC2)ccc1Cl (configuration not stated)	·	·	8%	·	·	·
C=CCn1c(SCCOc2ccc(OC)cc2)nnc1C(C)NC(=O)c1ccc(OC)cc1 (configuration not stated)	-15%	6.6µM*	22%	i	3%	·
COc1cccc(/C=C2\SC(=S)N(CCCC(=O)N3CCCCC3CCO)C2=O)c1 (configuration not stated)	·	3.7µM*	?	·	-34%	?
O=C(N/N=C(\c1ccccc1)c1cccnc1)c1ccc(O)cc1	-17%	2%	3%	i	-5%	0%
CCC(C(=O)c1ccccc1)N(C(=O)c1ccccc1Cl)N1C(=O)C2C3C=CC(C3)C2C1=O (configuration not stated)	-4%	10µM*	0%	-12%	-3%	?
CNC(=S)N(Cc1cc2cc(C)ccc2n2nnnc12)CC(C)(C)CN(C)C	·	5.9µM*	12%	·	10%	?
O=C(NC1(C(F)(F)F)Oc2ccc(Cl)cc2O1)N1CCC2(CC1)OCCO2 (configuration not stated)	-21%	1.9µM*	?	?	-8%	·
Cc1cccc(N(Cc2ccccc2)C(=O)CN2C(=O)NC3(CCCCC3C)C2=O)c1 (configuration not stated)	·	12µM*	9%	·	·	?
CCCCCCCCNCCS(=O)(=O)NCCCCCCCC	-16%	·	3.2µM*	i	·	·
CCN(C(=O)c1cc2c(=O)[nH]c3ccc(C)cc3c2s1)c1ccc(OC)cc1	-7%	5.2µM*	?	i	3%	?
SMILES	VACV Venus inh	Pf growth 96h	HCV inhibitor	VACV mCherry inh	NS1 function inh	Pf growth 48h
CC(C)c1ccc(CN(C)C(=O)c2ccc(S(=O)(=O)NCc3ccco3)cc2)cc1	·	?	6.3µM*	·	·	9%
COc1ccccc1C(O)(C(=O)N(NC(C)=O)c1ccccc1)c1ccccc1OC	1%	22%	5%	i	7%	-13%
O=S(=O)(Nn1cnnc1)c1ccc(F)cc1	-18%	32%	?	-21%	5%	10%
CN(C)S(=O)(=O)c1cc(NC(=O)c2ccc(-n3ccnc3)c([N+](=O)[O-])c2)ccc1Cl	-11%	?	?	-3%	12%	8.3µM*
CCOC(=O)C1=C(COC(=O)COc2ccccc2C#N)NC(=O)NC1C (configuration not stated)	5%	22%	-18%	1%	·	8%
Cc1cc(-c2ccccc2)n(-c2ccc(C(N)=O)cc2)n1	-12%	?	11%	i	8%	5%
COc1ccc(NC(=O)c2ccc(COc3ccccc3)o2)c(OC)c1	·	8.3µM*	-11%	·	-19%	-8%
Cc1cc(Br)c2[nH]c3c(c2c1)CCCC3=O	?	29%	10µM*	·	-46%	·
COc1ccccc1C=NNC(=O)NN=Cc1ccccc1OC	-5%	·	?	?	·	·
Cc1ccc(S(=O)(=O)N(CC(=O)NCCC2=CCCCC2)Cc2ccccc2F)cc1	-17%	12µM*	?	·	-38%	?
COc1cccc(O)c1CN1CCC(C(=O)Nc2ccc(-c3cccc(C)c3)cc2)CC1	?	4.1µM*	1µM*	-21%	-12%	4.1µM*
COc1cc(NC(=O)Cc2ccc(F)cc2)cc(OC)c1OC	-3%	13%	?	-8%	·	-1%
O=C(CCC(=O)N1CCCC1)Nc1nnc(C(F)(F)F)s1	-9%	?	-1%	i	-7%	-17%
CC1(C)CC(=O)C2=C(C1)N(c1ccccc1)C(N)=C(C#N)C2c1ccsc1 (configuration not stated)	-5%	39%	7%	·	-1%	·
CNC(=O)c1ccc(Nc2nnc(-c3ccc(C)c(S(=O)(=O)NCC4CCCO4)c3)c3ccccc23)cc1 (configuration not stated)	2%	?	?	-13%	-17%	5.2µM*
Cc1ccc(S(=O)(=O)CCC(=O)Nc2nc(-c3ccncc3)cs2)cc1	·	27%	14%	·	-3%	?
CCN(CC)c1ccc(/C=N/NC(=O)c2nnn(-c3nonc3N)c2C(C)C)c(O)c1	?	7.4µM*	1.1µM*	2.5µM*	-53%	3.7µM*
COc1ccc(/C=C2\Oc3cc(OCC(=O)N4CCC[C@H]4C(=O)O)ccc3C2=O)c(OC)c1OC	-8%	?	3%	i	19%	29%
COc1ccc(-c2cc(C#N)nc(N3CCN(C)CC3)n2)cc1	-13%	?	13µM*	-4%	-12%	-8%
